Entries with a potency or affinity are not part of this list. Results filed as inconclusive are left out. The source made the active and inactive calls. Unless noted, how the calls were made is not given here.
Experiments:
[1] = cytotoxicity in PAX8-dependent RMG-1 cells, dose response, cell-based, cherry-pick (AID 687029;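 active means signal drop whose fitted half-maximal concentration is at most twice the top valid dose, in every test run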;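 further: cells exposed to compound for 96 hours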); settings: RMG-1 viability, CellTiterGlo ATP luminescence, 96 h; series mostly up to 35 µM
[2] = cytotoxicity in IOSE-T80 ovarian epithelial cells, dose response, selectivity assay for PAX8 inhibitor project, cell-based, cherry-pick (AID 687032;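 active means fitted half-maximal concentration for viability loss no higher than twice the top valid dose, in every repeat run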;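 further: cells exposed to compound for 96 h before reading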); settings: CellTiterGlo ATP luminescence, 96 h; series mostly up to 35 µM
[3] = non-specific cell cytotoxicity, dose response, cytotoxicity control for PAX8 inhibitor project, plate reader, dry powder samples (AID 743021); settings: cell line, non-specific cytotoxicity counter-screen; series mostly up to 35 µM
[4] = inhibitors of CMV-promoter luciferase reporter, dose response, counter-screen for Pax8 inhibitor project, cell-based, HEK293, luminescence, dry powder (AID 743020;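 active means signal-lowering compounds whose fitted half-maximal concentration is at or below twice the top tested dose in every run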;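 further: HEK293 cells stably expressing the CMV luciferase reporter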); settings: SteadyGlo luminescence, 24 h; series mostly up to 35 µM
[5] = A2780 ovarian cancer cell cytotoxicity, dose response, cytotoxicity control, plate reader, dry powder samples (AID 743046); settings: series mostly up to 35 µM
[6] = cytotoxicity in OVCAR8 ovarian cancer cells, dose response, PAX8 project, cell-based, plate reader, dry powder samples (AID 743197); settings: series mostly up to 35 µM

Measured: outcome

CCC1(O)C(=O)OCc2c1cc1n(c2=O)Cc2cc3c(N)cccc3nc2-1 (stereo not given)
inactive: [1] | [2] | [3]

COc1ccc(S(=O)(=O)Nc2ccc3c(c2)C(=O)N([C@@H](C)CO)C[C@H](C)[C@H](CN(C)Cc2ccc(C(F)(F)F)cc2)OCCCC[C@H](C)O3)cc1
inactive: [1] | [2] | [4] | [5] | [6]

Cc1ccc2nc(C)cc(Nc3ccc([N+](=O)[O-])cc3)c2c1
inactive: [1] | [2] | [3]

O=C(Nc1ccc([N+](=O)[O-])cc1)Nc1nc(-c2ccc(Cl)s2)cs1
inactive: [1] | [2] | [3]

CC(C)N1CCc2c(sc(NC(=O)c3ccc([N+](=O)[O-])o3)c2C(N)=O)C1
inactive: [1] | [2] | [3]

N#CC1(NC(=O)Cn2ncc(Cl)c(Cl)c2=O)CCCCC1
inactive: [1] | [2] | [3]

O=c1c(Cl)c(Cl)cnn1Cc1nnc(-c2ccccc2Br)o1
inactive: [1] | [2] | [3]

Oc1ccc(N=Nc2ccccc2C(F)(F)F)c2cccnc12
inactive: [1] | [2] | [3]

COc1c(C=O)c2c(c(OC)c1OC)-c1ccc(OC)c(=O)cc1C(NC(C)=O)CC2 (stereo not given)
inactive: [1] | [2] | [3]

Cc1ccc(C(=O)c2cc([N+](=O)[O-])ccc2N2CCCCC2)cc1
inactive: [1] | [2] | [3]

C=CC(=O)N=c1sc2ccccc2n1-c1ccccc1
inactive: [1] | [2] | [3]

CCOC(=O)c1cnn(CCOC(=O)c2cccc(F)c2)c1NC(=O)c1cccc(F)c1
inactive: [1] | [2] | [3]

COc1cc(/C=N/NS(=O)(=O)c2ccc(C)cc2)ccc1OCc1cccc(C(=O)O)c1
inactive: [1] | [2] | [3]

COc1cc(/C=N\NC(=O)c2ccc(-c3ccccc3)cc2)cc(OC)c1OC(C)=O
inactive: [1] | [2] | [3]

COc1ccc(S(=O)(=O)N2CCCCN3[C@H](CO)[C@H](c4ccc(C#CC(C)C)cc4)[C@H]3C2)cc1
inactive: [1] | [2] | [4] | [5] | [6]

CN(C)CCNc1ccc(CO)c2sc3ccc(O)cc3c(=O)c12
inactive: [1] | [2] | [3]

CC(C)(C)C(=O)Nc1ccc(NC(=O)c2ccco2)nc1
inactive: [1] | [2] | [3]

CN[C@H]1CCc2cc(OC)c(OC)c(OC)c2-c2ccc(OC)c(=O)cc21
inactive: [1] | [2] | [3]

CS(=O)(=O)Nc1ccc2c(c1)[C@@H]1C[C@@H](CC(=O)NCc3ccc(Oc4ccccc4)cc3)O[C@@H](CO)[C@@H]1O2
inactive: [1] | [2] | [3]

CC(C)C(=O)N1CCN(c2ccc(NC(=O)c3ccc([N+](=O)[O-])o3)cc2)CC1
inactive: [1] | [2] | [3]

C#CCN(C[C@@H]1[C@@H](OC(=O)Nc2cccs2)[C@@H](OC(=O)Nc2cccs2)Cn2c(=O)ccc(=O)n21)S(=O)(=O)c1ccc(C)cc1
inactive: [1] | [2] | [3]

N#Cc1cccc(-c2ccc(C3[C@@H]4CN(C(=O)C5CC5)C[C@H]3N4)cc2)c1 (stereo not given in full)
inactive: [1] | [2] | [3]

COc1cc(OC)c(NC2=CC(=O)C(=O)c3ccccc32)cc1Cl
inactive: [1] | [2] | [3]

O=C(NCCN1C(=O)S/C(=C\c2ccc(OC(F)F)cc2)C1=O)c1cnccn1
inactive: [1] | [2] | [3]

CC(=O)OC1CCC2(C)C(CCC3C4CC=C(C(C)=O)C4(C)OC(=O)CC32)C1 (stereo not given)
inactive: [1] | [2] | [3]

Cc1ccc(S(=O)(=O)Nc2ccc3c(c2)C(=O)N([C@H](C)CO)C[C@H](C)[C@@H](CN(C)Cc2ccc(C(F)(F)F)cc2)OCCCC[C@H](C)O3)cc1
inactive: [1] | [2] | [3]

C=C1C(=O)O[C@@H]2C[C@@H](C)[C@@H]3C=CC(=O)[C@@]3(C)[C@@H](OC(C)=O)[C@H]12
inactive: [1] | [2] | [3]

Cc1cccc(C2(c3cccc(C)c3)CC2C(=O)Nc2ccc([N+](=O)[O-])cc2O)c1 (stereo not given)
inactive: [1] | [2] | [3]

COc1ccc(C(=O)NN(C)c2nc(C(F)(F)F)nc3ccccc23)cc1
inactive: [1] | [2] | [3]

CCOC(=O)c1cnc2ccc(C(=O)OC)cc2c1Nc1ccc(C(=O)O)cc1
inactive: [1] | [2] | [3]

C[C@@H]1CCCCO[C@@H](CN(C)CC2CCCCC2)[C@H](C)CN([C@H](C)CO)C(=O)c2cc(NS(=O)(=O)c3ccc(Cl)cc3)ccc2O1
inactive: [1] | [2] | [3]

O=C(CCCN1C(=O)/C(=C\c2cccc(Br)c2)SC1=S)Nc1cccnc1
inactive: [1] | [2] | [3]
